# Compound activity deposited in PubChem BioAssay by National Center for Advancing Translational Sciences (NCATS).
# p53 reactivation – re-activators of mutant p53; H1299 p53-A138V BP100-luciferase reporter, luminescence, 24 h; Potency, µM (titrated, usually from 92.2 µM), usual class: activators; hit rate 0.063% among 320,000; AID 504706; active means well fitted activation curve with a large enough effect; inconclusive means small, poorly fitted or top-dose-only effect; inactive means no such curve, though single readings can be large or run the other way; further: nearly all actives have a fitted effect of over 45% in size
#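 H1299 (p53-null), stable ts p53-A138V + BP100-Luc; 1000 cells/well, Opti-MEM/10% FBS; cpd 4 pt, 1:5; 24 h, 37 deg C, 5% CO2; detection reagent 10 min RT; luminescence.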
# ClpP mod – qHTS Assay for Activators of ClpP. purified B. subtilis ClpP, FRET peptide cleavage, 20 min. Potency, µM (highest dose often 57.5 µM). hit rate 1.9% among 340,000. AID 651965, 2013; active means well fitted falling curve with a large enough effect; inconclusive means small, poorly fitted or top-dose-only effect; inactive means no such curve, though single readings can be large or run the other way; further: the source files actives as falling curves though it sought activators and does not explain the sign; nearly all actives have a fitted effect of over 65% in size
#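 FRET quenching reversal measured ClpP activation: 10 microg/mL B. subtilis ClpP at pH 8 with the FRET-FV decapeptide, read at 430 nm after 320 nm excitation. The 20-min minus 0-min signal was scaled between DMSO/no-enzyme wells and ADEP (5.8 microM final).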
# Menin-MLL FL inh – displaces fluorescein MLL peptide from human menin. FP activity change, % at 61.4 µM. 290,000 tested, under 10 active. Fluorescence polarization, fluorescein-MLL peptide displacement from menin. AID 1766; active means well fitted curve in the direction sought with a large enough effect in the polarisation, not every such curve was filed as active; inconclusive means small, poorly fitted or top-dose-only effect, or effect the other way, or a change in a side signal; inactive means no such curve, though single readings can be large or run the other way; the % refers to the polarisation
# CXXC DNA block – inhibitors of human MLL CXXC domain-DNA interaction | MLL-CXXC / FITC-HOXA9 DNA fluorescence polarization | Q03164 | AID 2662 | hit rate 0.037% among 290,000 | Potency, µM (doses to about 115 µM), usual class: inhibitors; active means well fitted inhibition curve with a large enough effect in the polarisation, with a control signal flat, not every such curve was filed as active; inconclusive means small, poorly fitted or top-dose-only effect, or effect the other way, or a change in a side signal; inactive means no such curve, though single readings can be large or run the other way; the % refers to the polarisation
#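 Fluorescence polarization: 7 uM MLL-CXXC (stock) preincubated 5 min with compounds, then 50 nM fluorescein-HOX-A9 DNA (stock) added; 30 min ambient. Buffer 50 mM Tris-HCl pH 7.5, 50 mM NaCl, 1 mM DTT, 0.05% BSA.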
# Menin MLL FP TR – inhibitors of human menin-MLL interaction, mutant MLL peptide; hit rate 0.23% among 270,000; Potency, µM (highest dose often 61.6 µM), most hits filed as inhibitors; O00255; Menin + Texas Red MLL mutant peptide, fluorescence polarization; active means well fitted inhibition curve with a large enough effect in the polarisation, with a control signal flat, not every such curve was filed as active; inconclusive means small, poorly fitted or top-dose-only effect, or effect the other way, or a change in a side signal; inactive means no such curve, though single readings can be large or run the other way; the % refers to the polarisation
# A number is an active result; n = inactive; u = inconclusive; x = no result given; ! = a repeat was not active; [ ] = remark or other dose. Many of the other results were omitted from the sample, so hits are more common in it than they were.
SMILES,p53 reactivation,ClpP mod,Menin-MLL FL inh,CXXC DNA block,Menin MLL FP TR
CCOC(=O)Nc1cc2c(C)cc(=O)oc2cc1C,n,15.8µM,n,n,n
Cc1cccc2c(C(O)c3cn(C)c4ccccc34)c[nH]c12 (stereo not given),x,n,x,x,x
CCOC(=O)c1c(C)[nH]c(C)c1C(=O)COC(=O)c1ccccc1O,n,n,n,n,n
Cc1ccc(C(C)C)c(OCC(=O)Nc2cccc(NC(=O)c3ccco3)c2)c1,x,n,x,x,x
CCCN1CNc2c(c(=O)[nH]c(=S)n2CCc2ccc(OC)cc2)C1,x,n,x,x,x
Cc1c(Cl)cccc1-n1nc(C)c2c(C(=O)NCc3ccccc3)cc(C3CC3)nc21,x,13µM,x,x,x
COc1ccccc1N(CC(=O)Nc1ccc2c(c1)OCCO2)S(C)(=O)=O,n,n,n,n,n
CCOC(=O)OCC1OC(c2ccccc2)C=CC1Oc1ccc2oc(=O)cc(C)c2c1 (stereo not given),x,x,n[11.7 µM],x,n[11.7 µM]
Cc1ccc(Nc2nc(Nc3ccc(Cl)cc3)nc(N3CCOCC3)n2)cc1,x,n,x,x,x
CCCc1n[nH]c2c1C(=O)CC(C)(C)C2,n,n,n,n,n
O=c1c(-c2ccccc2)coc2c(CN3CCCC3)c(O)ccc12,n,28µM,n,n,n
COc1ccc2oc(C(=O)OCC(=O)N(Cc3ccccc3)C(C)(C)C)c(C)c2c1,n,n,x,n,x
COc1cccc2[nH]c3c(N4CCCCC4)ncnc3c12,n,28µM,n,n,n
COCCCCOc1cc2nc(N3CCCN(C)CC3)nc(NC3CCN(C)CC3)c2cc1OC,x,n,x,x,x
COC(=O)/C(C#N)=C/c1c(-c2ccccc2)nc2n1CCS2,n,x,n,n,x
Cc1cc(C=Nc2ccc(/C=C/c3ccnc4ccccc34)cc2)ccc1N(C)C,x,n,x,x,x
COc1cc(OC)cc(-c2cc3nc4c(c(N5CCN(c6ncccn6)CC5)n3n2)CCCC4)c1,n,35µM,n,n,n
Cc1ccc(-c2cc(C(=O)NCc3ccccn3)c3ccccc3n2)cc1,n,14µM,n,n,n
COc1cccc2c1Oc1ncccc1N(C(=O)Nc1cccc(Cl)c1)C2,x,n,x,x,x
COc1ccc(Oc2ncc3nc(C)c(=O)n(C4CC4)c3n2)cc1,x,x,n,x,n
O=C(O)c1cccc([N+](=O)[O-])c1C(=O)Nc1nc2ccccc2s1,u,n,n,n,n
O=C(N/N=C/c1cccnc1)c1cc(-c2cccs2)nc2ccccc12,n,25µM,n,n,n
O=C1c2ccccc2C(=O)N1c1ccc(O)cc1,x,n,x,x,x
COc1cccc2nc(-c3cccs3)nc(NN3C(=O)C=C(C)C3=O)c12,x,x,n,x,n
Cc1[nH]nc2c1C(c1ccc(F)cc1)C1=C(CC(C)(C)CC1=O)N2 (stereo not given),n,25µM,n,n,n
SMILES,p53 reactivation,ClpP mod,Menin-MLL FL inh,CXXC DNA block,Menin MLL FP TR
COc1ccccc1N1C(=O)C2CC=CC(C)C2C1=O (stereo not given),n,3.16µM,n,n,n
Fc1cccc(-c2cc3nc4c(c(N5CCC6(CC5)OCCO6)n3n2)CCCC4)c1,u,28µM,n,n,n
O=C(NCCc1ccccc1)c1ccc(CSc2nc3cccnc3n2Cc2ccc(F)cc2)cc1,x,n,x,x,x
Cc1cn2nc(N)c3ccccc3c2n1,n,28.2µM,n,n,n
CCCCn1c(N)c(N(CCOC)C(=O)c2cc(-c3ccc(OC)cc3)nc3ccccc23)c(=O)[nH]c1=O,n,11.2µM,x,x,x
CC(C)=NNC(=O)CN1C(=O)NC2NC(=O)NC21 (stereo not given),n,28µM,n,u,n
CCOc1ccc2nc(NCCNC(=O)C(C)C)c(C)cc2c1,n,16µM,n,n,n
CC1=C(C(=O)N2CCOCC2)C(c2ccc(-c3ccccc3)cc2)NC(=S)N1 (stereo not given),n,28µM,u,n,n
O=C(c1cccs1)N1N=C(c2ccccc2)CC1c1ccccc1O (stereo not given),n,x,n,n,18µM
Cc1ccccc1C(=O)NC1CCCCCCC1,n,n,n,n,n
N#Cc1c(NCCCO)nc(-c2ccco2)c2c1CCCC2,n,28µM,u,n,n
COc1ccc(-c2ccc(OC)c([C@H]3[C@H]4C=CC[C@@H](C)[C@@H]4C(=O)N3Cc3ccccc3)c2)cc1,n,25µM,n,n,x
Cc1cc(OCC(=O)N2CCOCC2)cc2oc(=O)c3ccccc3c12,n,7.1µM,n,n,n
O=C(COC(=O)c1ccccc1OCc1cccc(Br)c1)Nc1ccc(Br)cc1,x,n,x,x,x
CC[C@H](C)[C@H](NC(=O)[C@H](Cc1ccc(O)cc1)NC(=O)[C@@H]1CCCN1C(=O)[C@H](CCCCN)NC(=O)[C@@H](N)CCCCN)C(=O)N[C@@H](CC(C)C)C(=O)O,x,x,n,x,n
COc1ccccc1C(=O)Nc1ccc(-c2nc3cc(C)cc(C)c3o2)cc1,x,n,x,x,x
CCOC(=O)C1CCN(C(=O)CN2C(=O)c3cccnc3Oc3ccccc32)CC1,n,n,x,n,x
Cc1ccc(CCNC(=O)Cn2c(-c3cccs3)cc3ccccc32)cc1,x,n,x,x,x
CN(c1ccccc1)S(=O)(=O)c1cccc(C(=O)NC2CCCC2)c1,n,31.6µM,x,x,x
COCCNc1nc(NCC2CCCCC2)c2sc(-c3ccccc3)cc2n1,x,25.1µM,x,x,x
CCCN1CCN(CCCNC(=O)Cn2c(-c3cccs3)cc3ccccc32)CC1,x,35µM,x,x,x
CCCc1c(C)c2ccc(OCC(C)=O)cc2oc1=O,u,3.2µM,n,n,n
Cc1ccccc1OCCC(=O)OCC(=O)Nc1ccc2[nH]c(=O)[nH]c2c1,n,32µM,x,x,x
CCOC(=O)C1CCN(C(=O)CN2C(=O)C(C(C)C)Oc3ccccc32)CC1 (stereo not given),n,3.5µM,n,n,u
COc1ccc(NC(=O)CSC2=Nc3ccccc3C3=NC(CC(=O)NCc4ccc(F)cc4)C(=O)N23)cc1 (stereo not given),x,n,x,x,x
SMILES,p53 reactivation,ClpP mod,Menin-MLL FL inh,CXXC DNA block,Menin MLL FP TR
C=C(C)COc1ccc(-c2nc(N)ncc2Oc2ccccc2OC)c(O)c1,n,n,n,n,u
CCOC(=O)[C@H](Cc1ccc(O)cc1)NC(=O)c1ccccc1,x,x,u,x,n
CCOC(=O)CC(NC(=O)CCc1c(C)nc2c(c(C)nn2-c2ccc(C)c(C)c2)c1C)c1ccc(C)cc1 (stereo not given),x,n,x,x,x
Cc1csc[n+]1CC(=O)c1ccc(I)cc1,x,n,x,x,x
O=C(CCc1ccccc1)Nc1nnc(-c2ccccn2)o1,n,22.4µM,n,n,n
CCN(CC)CCCNC(=O)c1ccc(Cn2c(=O)[nH]c3cc(OC)c(OC)cc3c2=O)cc1,x,n,x,x,x
CN(C)CCSc1nc(-c2ccccc2)nc2c1CCCC2,n,16µM,n,n,x
O=C(CC(NS(=O)(=O)c1ccc(Cl)cc1)c1ccco1)NCc1ccco1 (stereo not given),n,25µM,n,n,n
O=C(COC(=O)/C=C/c1cccs1)Nc1nc(-c2ccccc2)cs1,u,x,n,n,n
Cc1nn(-c2ccccn2)c2nc(-c3cccs3)cc(C(=O)NCc3ccco3)c12,n,13µM,n,n,n
CCOC(=O)c1sc(NC(=O)CN2C(=O)c3cccc4cccc(c34)C2=O)nc1C,n,n,n,n,4µM
